Screens as filed in PubChem BioAssay.
This is one part of a sample in which hits are shown more often than they occur.
nsP2pro inh = inhibitors of chikungunya virus nsP2 protease; Q8JUX6; Potency, µM (top dose mostly 24.9 µM), inactives show at the highest dose activity change, negative = inhibition, actives largely listed as inhibitors; FRET peptide cleavage, nsP2pro, fluorescence 1 h; AID 1964107; hit rate 1.1% among 31,000; note: nearly all actives have a fitted effect of over 60% in size
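Recombinant nsP2pro (150 nM) was preincubated with compound 15 min at room temperature in 10 mM Tris-HCl pH 8.0, 0.01% Tween 20. Peptide 2 FRET substrate (2.5 uM) was then added and fluorescence read after 1 h. Seven-point series, up to 25 uM.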
nsP2 cell sec = secondary cell-based test for CHIKV nsP2 protease inhibitors | shares compounds with nsP2pro inh | cell-based CHIKV nsP2 protease reporter assay | Potency, µM (series often up to 51.1 µM), for inactives: at the highest dose activity change, negative = inhibition, actives largely listed as inhibitors | hit rate 10% among 450 | AID 1964100; note: nearly all actives have a fitted effect of over 70% in size
CHIKV NSP2 FL = selectivity test for CHIKV nsP2 protease inhibitors: full-length NSP2 | shares compounds with nsP2pro inh | Potency, µM (top dose mostly 50.7 µM), inactives show at the highest dose activity change, negative = inhibition, most hits filed as inhibitors | hit rate 39% among 410 | Full-length CHIKV NSP2 protease enzymatic counterscreen | AID 1964101; note: nearly all actives have a fitted effect of over 65% in size
Furin counterscr = human furin inhibition, counterscreen for nsP2pro inhibitors | shares compounds with nsP2pro inh | Recombinant human furin enzymatic counterscreen, fluorogenic substrate | Potency, µM (top dose mostly 50.6 µM), for the others: top-dose activity change, negative = inhibition, most hits filed as inhibitors | hit rate 6% among 410
NS23 peptide cs = nsP2pro inhibition on native NS2/3 peptide substrate. shares compounds with nsP2pro inh. Purified CHIKV nsP2 protease, endogenous NS2/3 peptide cleavage. Potency, µM (doses to about 51 µM), inactives show at the top dose activity change, negative = inhibition, actives largely listed as inhibitors. hit rate 34% among 410. AID 1964103; note: nearly all actives have a fitted effect of over 55% in size
Papain cs = selectivity counter-screen for CHIKV nsP2 protease inhibitors: papain; hit rate 5% among 410; Potency, µM (doses to about 51 µM), without a hit: at the highest dose activity change, negative = inhibition, usual class: inhibitors; shares compounds with nsP2pro inh; purified papain protease activity, enzymatic inhibition
nsP2pro confirm = confirmation of CHIKV nsP2 protease inhibitors; shares compounds with nsP2pro inh; Potency, µM (titrated, usually from 25.5 µM), for the others: at the highest dose activity change, negative = inhibition, actives largely listed as inhibitors; AID 1964105; CHIKV nsP2 protease enzymatic activity, qHTS; hit rate 43% among 410; note: nearly all actives have a fitted effect of over 75% in size
HCV NS3 counter = HCV NS3/4A protease inhibition, counterscreen; shares compounds with nsP2pro inh; Potency, µM (titrated, usually from 50.9 µM), actives largely listed as inhibitors; AID 1964106; HCV NS3/4A protease biochemical counterscreen; hit rate 20% among 410; note: nearly all actives have a fitted effect of over 55% in size
* marks the source's active call; other numbers are inactive results; i = inactive; ? = inconclusive; [ ] = remark or other dose. Calls come from the whole dose curve. % is set by controls: 0 for no effect and ±100 for the full control effect; potency is the fitted concentration of half-maximal effect.

SMILES	nsP2pro inh	others
C1=C/COCc2cc(ccc2OCCN2CCCC2)Nc2nccc(n2)-c2cccc(c2)COC/1	27%
CCN1CCC(CC(=O)N2CCC(C3CCN(C(=O)NC)CC3)C2)CC1 (centres undefined)	-5%
Nc1ccc(/C=C/C(=O)NCc2cc3cc(-c4ccc(C(=O)N5CCC(F)(F)CC5)cc4)cc(-c4ccc(F)cc4)c3o2)cn1	14%
CCOC(=O)c1ccc(-c2ccc3ncnc(NCc4ncc[nH]4)c3c2)o1	i
COc1c(F)cccc1C(=O)N1C[C@@H](C)CC[C@H]1CNc1ccc(Br)cn1	-11%
O=C(NCC1CC1)C1CN(Cc2ccccc2)C(=O)N1 (centres undefined)	5%[39.2 µM]
O=C(O)C[C@@H]1CCN(S(=O)(=O)c2ccccc2)C[C@@H]1CCN(CCN1CCOCC1)c1ccccc1	-14%
N[C@@H](Cc1ccc(O)c(O)c1)C(=O)O	12%[0.199 µM]
CCOc1ccc(CCNC(=O)c2ccc(C(=O)c3ccccc3)cc2)cc1OCC	-9%
CN1C[C@H]2CNC[C@@]2(C(=O)NCc2ccccc2OCc2ccccc2)C1	i
COc1ccc(CCNC(=O)CCn2c(=O)c3ccccc3n(CC(=O)Nc3cc(Cl)ccc3C)c2=O)cc1OC	-11%
CCNC(=O)N[C@@H]1C=C[C@@H](c2c(C)nn(-c3ccc(F)cc3)c2C)C1	2%[39.2 µM]
Fc1ccc(Nc2nc(-c3ccnc(C(F)(F)F)c3)nc3ccccc23)cc1F	0%
Nc1nc(O)c(C2=C3C(=Nc4ccccc43)C(=O)NCC2)[nH]1	?	nsP2 cell sec=6%;CHIKV NSP2 FL=-3%;Furin counterscr=-9%;NS23 peptide cs=-12%;Papain cs=-14%;nsP2pro confirm=-21%;HCV NS3 counter=i
CC1CCC2(O1)C(C)(C)CC(O[C@@H]1O[C@H](CO[C@@H]3OC[C@](O)(CO)[C@H]3O)[C@@H](O)[C@H](O)[C@H]1O)CC2(C)O (some centres undefined)	9%[10 µM]
Cc1occc(=O)c1O[C@@H]1O[C@H](CO[C@@H]2OC[C@](O)(CO)[C@H]2O)[C@@H](O)[C@H](O)[C@H]1O	-9%[10 µM]
CC/C=C\C/C=C\C/C=C\C/C=C\C/C=C\CCCC(=O)O	?	nsP2 cell sec=13%[100 µM];CHIKV NSP2 FL=6.7µM*;Furin counterscr=-11%[100 µM];NS23 peptide cs=?;Papain cs=33µM*;nsP2pro confirm=8.2µM*;HCV NS3 counter=i
COC(=O)N1CCCC1C(=O)N1CCC2(CC1)CC(=O)Nc1ccccc1O2 (centres undefined)	-21%
COc1ccc(/C=C/C(N)=O)cc1OC	-6%
COCCN1C(=O)CO[C@H]2CN(c3ncccn3)C[C@H]21	7.9µM*	nsP2 cell sec=7%[100 µM];CHIKV NSP2 FL=33µM*;Furin counterscr=?;NS23 peptide cs=?;Papain cs=3%[100 µM];nsP2pro confirm=16µM*;HCV NS3 counter=?
C=C1[C@@H](C)C2[C@H](Cc3ccccc3)NC(=O)[C@@]23C(/C=C/C[C@H](C)C[C@@](C)(O)/C=C/[C@@H]3OC(C)=O)[C@@H]1O (some centres undefined)	-3%
O=C(Nc1ccc(N2CCOCC2)c(Cl)c1)c1ccc(Br)o1	?	nsP2 cell sec=18µM*;CHIKV NSP2 FL=13%;Furin counterscr=-13%;NS23 peptide cs=14%;Papain cs=-18%;nsP2pro confirm=9%;HCV NS3 counter=i
COCC1CN(C)CC12CCN(S(=O)(=O)Cc1ccc(F)cc1)CC2 (centres undefined)	-1%
Cc1cc(C)n(C2CCN(c3nccc(-c4ccccn4)n3)C2)n1 (centres undefined)	i
COC(O)(CC(C)C)C1Oc2cc(C)[nH]c(=O)c2O1 (centres undefined)	8.8µM*	nsP2 cell sec=11%;CHIKV NSP2 FL=-6%;Furin counterscr=-4%;NS23 peptide cs=1%;Papain cs=-3%;nsP2pro confirm=-23%;HCV NS3 counter=i
SMILES	nsP2pro inh	others
CC(C)c1noc([C@@H]2C[C@@H](O)CN2Cc2cc3ccccc3o2)n1	-3%[39.2 µM]
O=C1CN(Cc2ccc(Cl)cc2)CCN1c1ccc(Cl)nn1	4%[39.2 µM]
CCN(CC)C(=O)CC[C@@H]1CNC(=O)[C@@H]2C[C@H](NC(=O)Nc3ccsc3)CN12	-11%[39.2 µM]
O=C(Nc1ccc(Cl)c(S(=O)(=O)N2CCOCC2)c1)c1ccccc1	-5%
C=C1CCC2[C@@](C)(C=O)CCC[C@]2(C)[C@H]1CC/C(C)=C/CO (some centres undefined)	70%
CCN1C(=O)Cc2cc(C(=O)NCc3c(C)cc(C)cc3C)ccc21	-2%
CC(NC(CCc1ccccc1)C(=O)O)C(=O)N1C(=O)N(C)CC1C(=O)O (centres undefined)	?	nsP2 cell sec=3%;CHIKV NSP2 FL=15µM*;Furin counterscr=51%;NS23 peptide cs=-25%;Papain cs=-16%;nsP2pro confirm=?;HCV NS3 counter=i
COc1ccc2c(c1)Oc1nc(-c3ccc(C)s3)nc(SCC(=O)Nc3cccc(C(=O)O)c3)c1C2	-1%
COCCOCc1nc(C2CCNCC2)no1	-5%
Cc1ccc(-n2nc(C)c([C@@H]3C=C[C@@H](NC(=O)NC(C)C)C3)c2C)cc1Cl	-5%[39.2 µM]
CO[C@H]1c2cc(C(C)C)c(O)c(O)c2[C@@]23CCCC(C)(C)C2[C@@H]1OC3=O (some centres undefined)	6.1µM*	nsP2 cell sec=-19%[33.5 µM];CHIKV NSP2 FL=16µM*;Furin counterscr=-10%[33.5 µM];NS23 peptide cs=13µM*;Papain cs=?;nsP2pro confirm=5.5µM*;HCV NS3 counter=i
CC(C)c1cc(CNc2nc(Nc3cc(C4CC4)[nH]n3)cc(N3CCN(C)CC3)n2)on1	137%
Nc1ccc(S(=O)(=O)N2CCCN(S(=O)(=O)c3ccc4c(c3)OCCO4)CC2)cc1	0%
c1ccc2c(CCNc3ccc(Nc4ccncc4)cc3)c[nH]c2c1	117%
O=C(Nc1ccc(N2CCOCC2)c(C(=O)O)c1)c1ccc(Br)cc1	3.5µM*	nsP2 cell sec=11%;CHIKV NSP2 FL=2.9µM*;Furin counterscr=?;NS23 peptide cs=6.5µM*;Papain cs=3%;nsP2pro confirm=5.7µM*;HCV NS3 counter=1.6µM*
CC(=O)N1CCN(C(=O)c2cnc(N)nc2-c2ccccc2)CC(O)C1 (centres undefined)	2%
CC1C2=CC(=O)OC2(O)CC2C1CCC1C(C)(C)CCC(O)C21C (centres undefined)	-1%
O=C(COC(=O)CNC(=O)c1ccccc1)Nc1cc(C(F)(F)F)ccc1Cl	-5%
CC(=O)N1CCCC1c1nc(C2CN(Cc3cc(F)c(F)cc3F)C2)no1 (centres undefined)	3%
CC(C)c1noc(-c2ccn3c(CNC(=O)c4ccoc4)nnc3c2)n1	-4%
O=C(CO)[C@@H](O)[C@H](O[C@@H]1O[C@H](CO)[C@H](O)[C@H](O)[C@H]1O)[C@H](O)CO	26%
O=c1[nH]c(-c2ccc(F)cc2)nc2c1CCN(S(=O)(=O)c1cccs1)C2	1%
CC(C)(C)OC(=O)N1CCN(c2ccc(NCc3occc3-c3ccc(C#N)cc3)cc2)CC1	i
Cc1cccc(NC(=O)N[C@@H]2N=C(c3ccccc3)c3ccccc3N(C)C2=O)c1	?	nsP2 cell sec=15%;CHIKV NSP2 FL=?;Furin counterscr=-10%;NS23 peptide cs=?;Papain cs=-11%;nsP2pro confirm=?;HCV NS3 counter=i
O=C(c1cc(F)ccc1F)N1CC(c2nc(CCc3ccccc3)no2)C1	-9%
